# Tests used:
# Test in all cases: relative growth (AUC of 72 h growth curve relative to DMSO control, dAUC) (ratio); higher = more growth (less inhibition), active = hit call of the paper
# Details in all cases: 20 µM;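 active = growth AUC significantly below the DMSO wells by Dunnett test; inactive = the rest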
# [1] = system: Aeromonas 1 (Aeromonas sp. AE235)
# How it was run: (§1)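 Growth was followed as A600, read hourly for 72 h on a plate reader after brief shaking. Isolates from Icelandic stream sediments and Silwood Park soil, and whole sediment communities, were first grown to carrying capacity in Luria–Bertani medium and then diluted 1:100 into 96-well plates with each chemical at 20 µM (1% DMSO). Relative growth (dAUC) is the spline-integrated area under the curve scaled to the mean of the DMSO controls, and the values are averages of three biological replicates.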
# [2] = system: Aeromonas 2 (Aeromonas sobria)
# How it was run: as §1
# [3] = system: Aeromonas 3 (Aeromonas popoffii)
# How it was run: as §1
# [4] = system: Argrobacterium 1 (Agrobacterium sp.)
# How it was run: as §1
# [5] = system: Arthrobacter 1 (Arthrobacter humicola)
# How it was run: as §1
# [6] = system: Arthrobacter 2 (Arthrobacter humicola)
# How it was run: as §1
# [7] = system: Arthrobacter 3 (Arthrobacter sp.)
# How it was run: as §1
# Community 10 = system: Community 10
# How it was run: as §1
# Community 4 = system: Community 4
# How it was run: as §1
# Community 6 = system: Community 6
# How it was run: as §1
# Community 7 = system: Community 7
# How it was run: as §1
# Community 8 = system: Community 8
# How it was run: as §1
# Community 9 = system: Community 9
# How it was run: as §1
# [8] = system: Flavobacterium 1 (Flavobacterium glaciei)
# How it was run: as §1
# [9] = system: Flavobacterium 2 (Flavobacterium succinicans)
# How it was run: as §1
# [10] = system: Hymenobacter 1 (Hymenobacter glaciei)
# How it was run: as §1
# [11] = system: Microbacterium 1 (Microbacterium arborescens)
# How it was run: as §1
# [12] = system: Neobacillus 1 (Neobacillus soli)
# How it was run: as §1
# [13] = system: Oryzobacter 1 (Oryzobacter terrae)
# How it was run: as §1
# [14] = system: Paenibacillus 1 (Paenibacillus castaneae)
# How it was run: as §1
SMILES,relative growth [1],relative growth [2],relative growth [3],relative growth [4],relative growth [5],relative growth [6],relative growth [7],relative growth (Community 10),relative growth (Community 4),relative growth (Community 6),relative growth (Community 7),relative growth (Community 8),relative growth (Community 9),relative growth [8],relative growth [9],relative growth [10],relative growth [11],relative growth [12],relative growth [13],relative growth [14]
CC1(C)C(C=C(Cl)Cl)C1C(=O)OC(C#N)c1cccc(Oc2ccccc2)c1 (stereo not given),0.976 (inactive),1.04 (inactive),1.08 (inactive),1.07 (inactive),1.28 (inactive),0.971 (inactive),1.03 (inactive),1.21 (inactive),1.1 (inactive),1.12 (inactive),0.963 (inactive),1.08 (inactive),1.12 (inactive),0.979 (inactive),1.05 (inactive),1.08 (inactive),1.03 (inactive),1.02 (inactive),1.07 (inactive),1 (inactive)
COc1ccc(C(=CC(=O)N2CCOCC2)c2ccc(Cl)cc2)cc1OC (mixture of isomers),0.973 (inactive),0.993 (inactive),0.998 (inactive),1.03 (inactive),1.06 (inactive),0.983 (inactive),0.973 (inactive),0.919 (inactive),1.07 (inactive),0.974 (inactive),0.947 (inactive),0.986 (inactive),1.03 (inactive),1.07 (inactive),0.979 (inactive),1.05 (inactive),1.03 (inactive),1.02 (inactive),1.12 (inactive),0.961 (inactive)
N#C/N=C1\SCCN1Cc1ccc(Cl)nc1,0.998 (inactive),1 (inactive),1 (inactive),0.984 (inactive),1.1 (inactive),1.11 (inactive),1.06 (inactive),1.02 (inactive),1.04 (inactive),1.05 (inactive),0.846 (inactive),1.07 (inactive),1.09 (inactive),1.1 (inactive),1.04 (inactive),1.21 (inactive),1.03 (inactive),1.07 (inactive),1.02 (inactive),1.05 (inactive)
CC(C)N(C)S(=O)(=O)NC(=O)c1cc(-n2c(=O)cc(C(F)(F)F)n(C)c2=O)c(F)cc1Cl,0.995 (inactive),1.02 (inactive),1.01 (inactive),1.03 (inactive),1.1 (inactive),1.01 (inactive),1.07 (inactive),0.909 (inactive),1.13 (inactive),1.03 (inactive),1.06 (inactive),1.08 (inactive),1.14 (inactive),1 (inactive),0.978 (inactive),1.04 (inactive),1 (inactive),0.98 (inactive),1.02 (inactive),0.99 (inactive)
CN1COCN(Cc2cnc(Cl)s2)/C1=N\[N+](=O)[O-],0.991 (inactive),0.983 (inactive),0.984 (inactive),1.04 (inactive),1.04 (inactive),1.02 (inactive),1.13 (inactive),0.777 (inactive),1.04 (inactive),0.963 (inactive),0.896 (inactive),1.02 (inactive),1.06 (inactive),1.02 (inactive),0.975 (inactive),0.998 (inactive),0.974 (inactive),1.01 (inactive),0.955 (inactive),0.945 (inactive)
CC(C)NC(=O)N1CC(=O)N(c2cc(Cl)cc(Cl)c2)C1=O,0.998 (inactive),0.934 (inactive),1.01 (inactive),0.984 (inactive),1.06 (inactive),0.957 (inactive),0.841 (inactive),1.01 (inactive),0.925 (inactive),0.969 (inactive),1.07 (inactive),0.959 (inactive),0.94 (inactive),0.854 (inactive),0.973 (inactive),0.959 (inactive),0.984 (inactive),0.961 (inactive),1.02 (inactive),0.996 (inactive)
CO/N=C(/C(=O)OC)c1ccccc1CO/N=C(\C)c1cccc(C(F)(F)F)c1,0.966 (inactive),0.929 (inactive),0.961 (inactive),1.07 (inactive),0.928 (inactive),0.876 (inactive),0.97 (inactive),0.708 (inactive),0.822 (inactive),0.809 (inactive),1.05 (inactive),0.968 (inactive),0.784 (inactive),0.975 (inactive),0.943 (inactive),1.05 (inactive),0.99 (inactive),1 (inactive),1.26,0.9 (inactive)
C/C(=N\C#N)N(C)Cc1ccc(Cl)nc1,0.986 (inactive),1.01 (inactive),1.04 (inactive),0.965 (inactive),1.03 (inactive),0.972 (inactive),0.973 (inactive),1.15 (inactive),1 (inactive),1.05 (inactive),1.02 (inactive),1.05 (inactive),0.986 (inactive),0.92 (inactive),1.02 (inactive),0.997 (inactive),0.997 (inactive),0.993 (inactive),1.07 (inactive),1.06 (inactive)
COc1cccc(C(=O)NN(C(=O)c2cc(C)cc(C)c2)C(C)(C)C)c1C,0.951 (inactive),0.969 (inactive),0.979 (inactive),0.982 (inactive),0.98 (inactive),0.884 (inactive),1.02 (inactive),0.786 (inactive),0.822 (inactive),0.89 (inactive),1.12 (inactive),1.03 (inactive),0.893 (inactive),0.818 (inactive),0.92 (inactive),0.923 (inactive),0.977 (inactive),0.914 (inactive),1.06 (inactive),0.926 (inactive)
CS(=O)(=O)c1cc(C(F)(F)F)ccc1C(=O)c1cnoc1C1CC1,1.02 (inactive),1.01 (inactive),1.04 (inactive),1.01 (inactive),1.1 (inactive),1.08 (inactive),1.04 (inactive),1.13 (inactive),1.14 (inactive),1.13 (inactive),0.983 (inactive),1.02 (inactive),1.09 (inactive),1.01 (inactive),1.07 (inactive),1.04 (inactive),1.02 (inactive),1.06 (inactive),0.94 (inactive),1.13 (inactive)
OC(Cn1cncn1)(c1ccc(F)cc1)c1ccccc1F (stereo not given),0.996 (inactive),1.04 (inactive),1.01 (inactive),1.02 (inactive),0.835 (inactive),1.11 (inactive),1.04 (inactive),1.09 (inactive),1.08 (inactive),1.07 (inactive),0.819 (inactive),1.04 (inactive),1.08 (inactive),1.12 (inactive),1.07 (inactive),1.13 (inactive),0.996 (inactive),1.08 (inactive),1.05 (inactive),1.05 (inactive)
COC(=O)NC(=S)Nc1ccccc1NC(=S)NC(=O)OC,0.978 (inactive),0.978 (inactive),0.998 (inactive),1.02 (inactive),0.923 (inactive),0.973 (inactive),1.07 (inactive),0.99 (inactive),0.943 (inactive),0.97 (inactive),1.03 (inactive),0.993 (inactive),1.05 (inactive),1.08 (inactive),0.993 (inactive),0.952 (inactive),1 (inactive),1.01 (inactive),0.947 (inactive),0.934 (inactive)
CC(C)N1C(=O)c2ccccc2NS1(=O)=O,0.965 (inactive),0.994 (inactive),0.991 (inactive),0.998 (inactive),1.03 (inactive),1.05 (inactive),1.13 (inactive),0.86 (inactive),0.932 (inactive),0.962 (inactive),1.02 (inactive),0.996 (inactive),1.01 (inactive),1.09 (inactive),1.02 (inactive),1.09 (inactive),0.977 (inactive),1.04 (inactive),1.02 (inactive),0.96 (inactive)
COCC(C)N(C(=O)CCl)c1c(C)csc1C (stereo not given),0.991 (inactive),0.984 (inactive),0.964 (inactive),1.02 (inactive),0.907 (inactive),0.814 (inactive),1.05 (inactive),0.97 (inactive),0.913 (inactive),0.975 (inactive),0.996 (inactive),1.01 (inactive),1.01 (inactive),0.948 (inactive),1.01 (inactive),0.962 (inactive),1.04 (inactive),0.98 (inactive),0.982 (inactive),0.961 (inactive)
CNC(=O)c1cc(Cl)cc(C)c1NC(=O)c1cc(Br)nn1-c1ncccc1Cl,1.01 (inactive),1.05 (inactive),1.03 (inactive),0.963 (inactive),1.08 (inactive),0.758 (inactive),1.02 (inactive),1.14 (inactive),1.09 (inactive),1.07 (inactive),1.02 (inactive),1.04 (inactive),1.09 (inactive),1 (inactive),1.03 (inactive),1.13 (inactive),0.975 (inactive),1.04 (inactive),0.99 (inactive),1.09 (inactive)
O=C1C2(Cl)C3(Cl)C4(Cl)C(Cl)(Cl)C5(Cl)C3(Cl)C1(Cl)C5(Cl)C24Cl (stereo not given),0.934 (inactive),0.817 (active),0.99 (inactive),1.03 (inactive),0.00606 (active),0.00565 (active),0.0264 (active),0.82 (inactive),0.858 (inactive),0.811 (inactive),1.14 (inactive),1.02 (inactive),0.875 (inactive),0.126 (active),0.847 (inactive),0.00946 (active),1.01 (inactive),0.911 (inactive),0.00589 (active),0.678 (active)
